Measurements as given in PubChem BioAssay AID489039 (National Center for Advancing Translational Sciences (NCATS), 2010).
“And” between values parts separate entries of the source, which are not always exact repeats. Equal values may be shown once. Inconclusive results are not listed. The source made the active and inactive calls. The call rests on the fitted dose curve; in most records, active means well fitted inhibition curve with a large enough effect; inconclusive means small, poorly fitted or top-dose-only effect, or effect the other way; inactive means no such curve, though single readings can be large or run the other way.

Target: Nuclear receptor ROR-alpha (Homo sapiens) (UniProt P35398)
Assay: ROR alpha selectivity assay for inhibitors of ROR gamma transcriptional activity
Details: Drosophila S2 Gal4-RORalpha UAS-luciferase, 20 h; series mostly up to 92.2 µM; activity change, negative = inhibition: at the top concentration
From the text: NIH Molecular Libraries Probe Production Network [MLPCN] NIH Chemical Genomics Center [NCGC] MLPCN Grant: R03 DA026211-01 Assay Provider: Dan Littman, New York University Assay Overview: The retinoic acid-related orphan receptor (ROR) gamma is a transcription factor that has a central role in the differentiation of Th17 cells, a subset of T helper cells that secrete the inflammatory cytokines IL-17A, IL-17F, and IL-22. Th17 cells have been implicated in graft versus host disease, autoimmune disease and asthma. RORgamma is induced in naive T helper cells in the presence of TGF-beta combined with IL-6, IL-21, or IL-23, and thereafter directs the expression of the Th17 lineage cytokines. To identify nonselective inhibitors, a Drosophila Schneider cell line was stably transfected with two vectors: a gene expressing a fusion of the Gal4 DNA binding domain and the transactivation domain of the ROR alpha, under the control of the metallothionine promoter and a Photinus luciferase reporter regulated by the Gal4 binding site enhancer, UAS. […] Small molecule inhibitors that inhibit RORgamma and RORalpha, or components common to both, will be active in both assays and thus scored as nonselective.
Assay Protocol Summary: For screening, 600 cells in 4 uL/well were dispensed into white solid 1536-well plates (Grenier) using a solenoid-based dispenser. Following transfer of 23 nL compound or DMSO vehicle by a pin tool, the plates were incubated 1 hr at ambient temperature, and 1 uL/well copper sulfate (700 uM final concentration) was added. The plates were centrifuged 15 s at 1000 RPM and incubated 20 hr at ambient temperature. After addition of 1.5 uL Photinus luciferase detection reagent, the plates were incubated 10 min at ambient temperature and then read by an ViewLux (Perkin Elmer) to detect luminescence.

Row | Structure (SMILES) | activity change, negative = inhibition | Potency
1 | COc1cc(O)c(C(CC(=O)NCC2CCCCC2)c2ccc3c(c2)OCO3)c(OC)c1 (stereo not given) | -20.1% (inactive) | –
2 | COCOc1cc(OC)cc(OC)c1C(CC(=O)N1CC(C)CC(C)C1)c1ccc2c(c1)OCO2 (stereo not given) | -81.7% (inactive) | –
3 | COc1cc(OC)c(C(CC(=O)N2CCCC(C)C2)c2ccc3c(c2)OCO3)c(OCc2ccccc2)c1 (stereo not given) | – | 20.4 µM (active)
4 | COc1cc(O)c(C(CC(=O)N2CC(C)NC(C)C2)c2ccc3c(c2)OCO3)c(OC)c1 (stereo not given) | -10.8% (inactive) | –
5 | CC(C)(C)c1ccc([S+](=O)([O-])Nc2ccccc2C(O)(C(F)(F)F)C(F)(F)F)cc1 | – | 18.2 µM (active)
6 | C[C@@H]1[C@H](C)CC[C@]2(C(=O)O)CC[C@]3(C)C(=CC[C@@H]4[C@@]5(C)CC[C@H](O)C(C)(C)[C@H]5CC[C@]43C)[C@@H]12 | – | 18.2 µM (active)
7 | Cc1ccc(C)c(/C=N/n2cc(-c3ccccc3)[nH]c2=S)c1 | – | 0.911 µM (active)
8 | CCOc1ncccc1C(=O)OCC(=O)Nc1ccc(-c2nc3ccc(C)cc3s2)cc1 | – | 7.24 µM (active)
9 | COc1cc(O)c(C(CC(=O)N2CCC[C@@H](C)C2)c2ccc3c(c2)OCO3)c(OC)c1 (stereo not given in full) | 4.65% (inactive) | –
10 | COc1ccccc1C(CC(=O)N1C[C@H](C)C[C@H](C)C1)c1ccccc1 (stereo not given in full) | – | 51.2 µM (active)
11 | COc1cc(O)c(C(CC(=O)N2CCCC(C)C2)c2ccccc2OC)c(OC)c1 (stereo not given) | 24.7% (inactive) | –
12 | COc1ccc2nc(NNC(=O)COc3ccccc3)sc2c1 | – | 6.45 µM (active)
13 | COc1cc(O)c(C(CC(=O)N2CCCC(C#N)C2)c2ccc3c(c2)OCO3)c(OC)c1 (stereo not given) | 18.3% (inactive) | –
14 | COc1cc(O)c(C(CC(=O)Nc2cccc3ccccc23)c2ccc3c(c2)OCO3)c(OC)c1 (stereo not given) | -14.7% (inactive) | –
15 | Cc1nn(-c2cc(C)c3ccccc3n2)c2c1C1C(C2)C1(C)C (stereo not given) | – | 8.12 µM (active)
16 | COc1cc(O)c(C(CC(=O)N2CCCC(C)C2)c2ccccc2)c(OC)c1 (stereo not given) | 17.8% (inactive) | –
17 | COc1cc(O)c(C(CC(=O)NC2CCCc3ccccc32)c2ccc3c(c2)OCO3)c(OC)c1 (stereo not given) | -3.21% (inactive) | –
18 | Cc1cc(C)c2sc(NC(=O)c3ccc(N4C(=O)CCC4=O)cc3)nc2c1 | – | 0.407 µM (active)
19 | CC(C)(C)c1ccc(-c2noc(CCC(=O)Nc3cccnc3)n2)cc1 | – | 0.0457 µM (active)
20 | CCOc1cccc(-c2cc(-c3n[nH]c(=S)n3CC)c3ccccc3n2)c1 | – | 7.24 µM (active) and 18.2 µM (active)
